# Experimental data reported in PubChem BioAssay (NCI).
# About 83,000 compounds went through this panel and 20% of them were active in at least one assay; those are over-represented in the sample as a whole.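 Note: values are percent growth. 100 is the growth of untreated cells, values between 100 and 0 indicate rising inhibition; between -100 and 0 indicates cell death.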 Values without a mark were called inactive. Calls of active or inactive are those of the source. The calls were made as follows: active = growth percent below 10; inactive = the rest.
# Key:
# Assay in all cases: NCI-60 one-dose screen, 48 h (100 = growth as untreated, 0 = no growth, -100 = all killed)
# Conditions in all cases: 10 µM unless noted
# NCI-H23 lung = tested on: NCI-H23 lung
# NCI-H226 lung = tested on: NCI-H226 lung
# NCI-H322M lung = tested on: NCI-H322M lung
# HOP-62 NSCLC = tested on: HOP-62 NSCLC
# NCI-H460 lung = tested on: NCI-H460 lung
# HOP-92 NSCLC = tested on: HOP-92 NSCLC
# NCI-H522 lung = tested on: NCI-H522 lung
# A549/ATCC NSCLC = tested on: A549/ATCC NSCLC
# 786-0 renal = tested on: 786-0 renal
# COLO 205 colon = tested on: COLO 205 colon
# DU-145 prostate = tested on: DU-145 prostate
# K-562 leukemia = tested on: K-562 leukemia
# MALME-3M melanoma = tested on: MALME-3M melanoma
# MDA-MB-231 breast = tested on: MDA-MB-231 breast
# RXF 393 renal = tested on: RXF 393 renal
# SF-268 CNS = tested on: SF-268 CNS
# SF-295 CNS = tested on: SF-295 CNS
# SF-539 CNS = tested on: SF-539 CNS
# UACC-257 melanoma = tested on: UACC-257 melanoma
# M14 melanoma = tested on: M14 melanoma
SMILES,growth (NCI-H23 lung),growth (NCI-H226 lung),growth (NCI-H322M lung),growth (HOP-62 NSCLC),growth (NCI-H460 lung),growth (HOP-92 NSCLC),growth (NCI-H522 lung),growth (A549/ATCC NSCLC),growth (786-0 renal),growth (COLO 205 colon),growth (DU-145 prostate),growth (K-562 leukemia),growth (MALME-3M melanoma),growth (MDA-MB-231 breast),growth (RXF 393 renal),growth (SF-268 CNS),growth (SF-295 CNS),growth (SF-539 CNS),growth (UACC-257 melanoma),growth (M14 melanoma)
CCN1C2CCC1/C(=C\c1ccccc1)C(=O)/C2=C/c1ccccc1,32.5%,59.9%,51.6%,59.8%,51.5%,58.5%,41.3%,72.9%,57.2%,43.5%,1.64% (active),32.1%,63.7%,79.2%,48.9%,42.8%,48.4%,45.4%,52.2%,48.2%
COc1ccc(CNc2ccc3nc(NC(=O)CN4CCCCCC4)sc3c2)cc1,71.1%,80%,106%,113%,94.9%,77.6%,70.3%,80.5%,104%,82.4%,99.2%,44.6%,96.3%,77.7%,97%,108%,83.8%,102%,86%,85.9%
Cc1cc(Cl)nc(N2CCN(CCNc3ccnc4cc(Cl)ccc34)CC2)n1,27.2%,59.8%,75.2%,68.2%,48.3%,27.9%,51.8%,58.2%,49.1%,-50.1% (active),66.6%,10.5%,41.8%,49.5%,61.5%,72.2%,36.4%,31.7%,13.5%,30.9%
COc1cc2c3c(c4c5ccccc5[nH]c4c2c(OC)c1OC)C(=O)N(CCN1CCCCC1)C3=O,17.5%,28.2%,32%,41.7%,-48.3% (active),48.7%,36.3%,-63.3% (active),-85.9% (active),28.3%,-91.2% (active),3.53% (active),32%,38.1%,-9.89% (active),22.7%,32.9%,41.4%,42.2%,12.3%
CN(C)CCCn1c2c(c3ccncc3c1=O)C(=O)c1ccccc1-2,-23.1% (active),-53.1% (active),21.2%,-11.4% (active),-9.77% (active),-18.1% (active),-22.5% (active),30.2%,5.98% (active),10.6%,-8.23% (active),-61.6% (active),-55.8% (active),8.66% (active),-15.7% (active),-15.3% (active),1.81% (active),-17% (active),-30.3% (active),-36.5% (active)
O=C1NC(=O)C(c2coc3cc(Br)ccc23)=C1c1c[nH]c2ccccc12,77.5%,67.2%,77.7%,38.9%,19.5%,70.4%,51.1%,33.5%,69.5%,35.1%,65.1%,11.5%,66.2%,59.4%,75.3%,43.1%,71.1%,64.7%,72%,31.5%
COc1c2c(cc3c1C(=O)N[C@@H]1[C@@H](O)[C@@H](O)[C@H](O)C[C@@H]31)OCCO2,104%,92.6%,93.5%,99.9%,109%,91.6%,93.4%,96.5%,97.4%,103%,107%,95.6%,106%,109%,102%,97.9%,99.6%,106%,98.8%,105%
Cc1ccc2c(c1)sc1nc(-c3c[nH]c4ccccc34)c(Nc3ccccc3)n12,98.4%,98.6%,106%,96.1%,101%,101%,90.6%,101%,105%,107%,108%,94.4%,101%,93%,111%,101%,100%,97.2%,105%,107%
CCOC(=O)c1cn2ncnc(Oc3ccc(NC(=O)NC4CC4)c(Cl)c3)c2c1C,84.6%,71.4%,101%,90.9%,102%,109%,75.9%,99.2%,93.5%,108%,97%,73.6%,95.3%,89.3%,92.3%,88.9%,84.8%,79.5%,100%,98.9%
O=S(O)c1cc(Cl)cc(Cl)c1OCc1ccccc1,101%,94.5%,95.9%,101%,101%,87.6%,96.2%,90.2%,102%,105%,109%,106%,99.8%,107%,97.3%,101%,108%,103%,90.8%,101%
O=C(Nc1ccccc1O)c1ccc(CNc2ccnc(C(F)(F)F)c2)cc1,39.1%,68.9%,56.4%,60.3%,38.8%,78.2%,34.3%,56.5%,45.4%,112%,59%,18.2%,22%,62.9%,80.6%,54.8%,36%,39.1%,46.4%,34%
CCN(CC)c1ccc(-c2cc(-c3cc(OC)c(OC)c(OC)c3)nc(N3CCC(O)CC3)c2C#N)cc1,0.411% (active),-36.2% (active),18.1%,17.9%,-32.8% (active),-17.6% (active),-52.3% (active),0.627% (active),-22% (active),-60.9% (active),1.59% (active),2.04% (active),-49.2% (active),-58.7% (active),-13.3% (active),0.835% (active),-62.2% (active),-44.3% (active),-47.5% (active),-56.4% (active)
NCCCNc1nc2ccccc2c2c(=O)c3cc(Cl)ccc3sc12,45.7%,93.1%,39.5%,-82.9% (active),-83.8% (active),-7.36% (active),-83.6% (active),-18.4% (active),2.76% (active),-83.6% (active),-76.9% (active),-70.1% (active),-38.3% (active),-82.9% (active),47.1%,37.7%,4.81% (active),55.7%,74.9%,-48.2% (active)
CC(O)Cc1c[nH]c(=O)[nH]c1=O (stereo not given),102%,109%,132%,-56.4% (active),103%,111%,110%,93.7%,109%,-66.5% (active),97.9%,126%,142%,112%,192%,90%,112%,110%,92.7%,102%
CC1SC(c2ccccc2O)N(NC(=O)CCC(=O)c2nc3ncccc3[nH]2)C1=O (stereo not given),86.5%,80.7%,93.4%,87.8%,103%,79.2%,95.5%,96.2%,90.3%,110%,102%,109%,94%,103%,96.4%,95.7%,96.2%,93.1%,99.4%,97.6%
